# Source: PubChem BioAssay
# This is a sample that favours compounds with a hit; in the whole collection about 28% have one here.
# CYP2C9 activ: activators of human CYP2C9; AID 1024; actives 1.4% (n = 96,000); recombinant CYP2C9, luciferin-H conversion, luminescence; hits give high values; factor 1 = untreated enzyme, 0 = blocked; P11712; activation factor at 5 µM;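 active means activation factor of 2 or more for CYP2C9 at a 5 µM dose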;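 further: 0 = sulfaphenazole-blocked wells and 1 = vehicle-only wells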
# Mac1 fbg enh: increases human CD11b/CD18 adhesion to fibrinogen | actives 0.07% (n = 93,000) | activation, % at 10 µM | AID 1499 | K562 CD11b/CD18 adhesion to fibrinogen, ATPlite luminescence | P05107+P11215;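 active means 10 µM primary screen giving 50% or more activity, confirmed by 40% or more on retest at that dose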
# Target sequence (P05107 whole entry, looked up, other chains not shown): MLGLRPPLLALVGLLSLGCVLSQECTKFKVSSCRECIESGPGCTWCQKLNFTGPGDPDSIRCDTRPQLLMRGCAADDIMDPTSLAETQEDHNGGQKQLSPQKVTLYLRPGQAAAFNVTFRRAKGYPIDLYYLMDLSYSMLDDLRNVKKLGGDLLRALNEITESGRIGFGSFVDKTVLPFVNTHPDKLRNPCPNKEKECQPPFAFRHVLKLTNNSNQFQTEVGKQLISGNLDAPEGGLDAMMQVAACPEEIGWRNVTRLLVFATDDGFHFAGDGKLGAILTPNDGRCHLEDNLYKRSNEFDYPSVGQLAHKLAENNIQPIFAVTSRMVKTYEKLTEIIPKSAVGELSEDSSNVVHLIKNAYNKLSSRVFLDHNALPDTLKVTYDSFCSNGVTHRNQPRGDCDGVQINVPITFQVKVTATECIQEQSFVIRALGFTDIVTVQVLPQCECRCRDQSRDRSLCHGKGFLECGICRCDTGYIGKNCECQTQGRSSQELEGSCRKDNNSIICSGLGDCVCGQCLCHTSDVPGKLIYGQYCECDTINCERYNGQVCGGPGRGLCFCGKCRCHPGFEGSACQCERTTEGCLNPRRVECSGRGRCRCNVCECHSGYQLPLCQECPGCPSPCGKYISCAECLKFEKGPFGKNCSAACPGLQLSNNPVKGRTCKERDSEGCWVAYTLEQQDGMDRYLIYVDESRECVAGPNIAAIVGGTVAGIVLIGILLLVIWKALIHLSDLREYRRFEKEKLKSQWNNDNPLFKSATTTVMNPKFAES
# CYP2C9 inh: inhibitors of human CYP2C9. P11712. CYP2C9 Supersomes, luciferin-H conversion, luminescence. inhibition, % at 5 µM. actives 20% (n = 96,000). AID 777;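 active means blocking of liver enzyme CYP2C9 beyond about 50% at 5 µM, limit read from the data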
# CYP2C19 inh: blocks human cytochrome P450 2C19 | CYP2C19 Supersomes, luciferin-H EGE luminescence, 30 min | inhibition, % at 5 µM | AID 778 | actives 21% (n = 96,000);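 active means CYP2C19 inhibition above a set limit at 5 µM in the primary screen, cut at about 50% in these data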;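 further: plate controls were negative control wells for no effect and 2.5 mM tranylcypromine positive control for full effect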
# CYP2C19 act: increases human CYP2C19 enzyme activity; 96,000 tested, under 10 active; recombinant CYP2C19, luciferin-H EGE luminescence; hits give high values; 0 = fully inhibited enzyme, 1 = untreated enzyme; P33261; AID 1025; activation factor at 5 µM;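 active means activation factor of at least 2 at 5 µM in the primary screen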;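 further: 0 = wells with 2.5 mM tranylcypromine and 1 = vehicle-only wells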
# CD11b adhes inh: inhibitors of human CD11b/CD18 binding to fibrinogen; actives 0.54% (n = 93,000); P05107+P11215; K562 CD11b/CD18 adhesion to fibrinogen, ATPlite luminescence; Mn2+ added to activate the integrin; inhibition, % at 10 µM;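 active means primary inhibition of 50% or more at 10 µM, then 40% or more on retest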
# An asterisk follows results filed as active; . = no result given.
SMILES,CYP2C9 activ,Mac1 fbg enh,CYP2C9 inh,CYP2C19 inh,CYP2C19 act,CD11b adhes inh
COc1ccc(S(=O)(=O)N/N=C\c2ccc3c(c2)OCO3)cc1,0.2,.,79*,71*,0.3,.
COc1cc(Cn2ccnc2)c(OC)cc1Cn1ccnc1,0.3,-2,73*,78*,0.2,-13
CCOC(=O)CCc1c(C)c2ccc(OCC(=O)N(CC)CC)c(C)c2oc1=O,0.5,2,51*,34,0.7,-20
CCCCc1ccc(S(=O)(=O)Nc2cc(C)on2)cc1,0,3,96*,44,0.6,-16
C/C(=N\Nc1ccc([N+](=O)[O-])cc1[N+](=O)[O-])C(C)(C)C(C(=O)O)C(=O)O,.,-4,.,.,.,1
N#C/C(=C\c1ccc(N2CCCC2)c([N+](=O)[O-])c1)c1nc2ccccc2[nH]1,0.8,113*,20,31,0.7,3
CCn1c(=O)cc(SCC(=O)Nc2cccc(SC)c2)c2ccccc21,1.4,-1,-39,9,0.9,-37
O=C(NC1CCCCC1)C(c1cccs1)N(C(=O)Cc1c[nH]c2ccccc12)c1ccc(F)cc1 (configuration not stated),0.5,0,48,68*,0.3,-1
CCCc1cc(=O)[nH]c(SCC(=O)N(Cc2ccccc2)C(C)C)n1,0.2,-4,85*,68*,0.3,-8
Cc1cc(N)ccc1N1CCCC1,1,.,-2,14,0.9,.
COc1ccc(/C=C2/SC(=O)N(CC(=O)Nc3cc(C)on3)C2=O)cc1OC,.,76,.,.,.,2
CN(C)c1nc(N)nc(-c2ccco2)n1,1.1,5,-11,-10,1.1,0
O=C(Nc1cccc2ncccc12)C12CC3CC(CC(C3)C1)C2,1.2,-3,-24,-1,1,-10
N#CCCN1CCN(S(=O)(=O)c2ccc(S(=O)(=O)N3CCOCC3)cc2)CC1,1,-1,-1,-14,1.1,12
Cc1nonc1NC(=O)CSc1nc2cc(Cl)ccc2c2c1CCCC2,1.2,26,-17,-20,1.2,6
Cc1cccc(N2CCN(C(=O)c3cc4c(=O)n(C)c5ccccc5c4n3C)CC2)c1C,1.1,0,-14,-8,1.1,1
Clc1ccc(-c2nnc3sc(-c4ccc(Br)o4)nn23)cc1,0.8,55,15,33,0.7,-11
CCCOC(=O)C1=C(C)NC2=C(C(=O)CC(C)(C)C2)C1c1ccc(N(C)C)cc1 (configuration not stated),0.2,-1,80*,85*,0.1,-11
CCN(C(=O)c1cnc(N2CCN(c3ncccn3)CC2)c2ccccc12)c1cccc(Cl)c1,0.2,.,85*,97*,0,.
CN(c1ccc(C(=O)N2CCCCC2)cc1)S(C)(=O)=O,1.2,2,-16,-13,1.1,-10
O=C(NNC(=O)C1CC(c2cccnc2)=NO1)Nc1cccc(F)c1 (configuration not stated),1.1,0,-11,-15,1.2,-7
CNC(=O)C1CC(=O)N(Cc2ccccc2)C(=Nc2ccc(OC)cc2)S1 (configuration not stated),0.8,0,22,49,0.5,-15
O=C(Nc1ccncc1)C1c2ccccc2Oc2ccccc21,0,-3,98*,97*,0,10
COc1cc2c(cc1OC)C(c1ccc3c(c1)OCO3)CC(=O)N2 (configuration not stated),0.7,-4,32,45,0.5,-16
O=C1C(NS(=O)(=O)c2cccs2)=C(N2CCN(c3cccc(C(F)(F)F)c3)CC2)C(=O)c2ccccc21,0.5,3,52*,31,0.7,17
SMILES,CYP2C9 activ,Mac1 fbg enh,CYP2C9 inh,CYP2C19 inh,CYP2C19 act,CD11b adhes inh
CCC(=O)c1cc(F)c(N2CCN(S(=O)(=O)c3ccc(C)cc3)CC2)cc1C,0.4,-3,59*,43,0.6,4
O=C(CCc1ccc(Oc2cc([N+](=O)[O-])cc([N+](=O)[O-])c2)cc1)N1CCCCC1,0.2,3,82*,54*,0.5,-3
COc1ccc(C)cc1NC(=O)COC(C)=O,1.2,0,-23,0,1,23
CCOc1ccc(N2C(=O)/C(=C/c3cc(OC)c(OC)c(OC)c3)N(CC(=O)OC)C2=S)cc1,0.6,.,42,54*,0.5,.
COc1ccc(-c2cc3ccccc3n2CC(O)CN2CCOCC2)cc1 (configuration not stated),0.4,0,63*,95*,0,14
COCC(C)n1c(C)cc(C(=O)CSc2ccc(NC(C)=O)cc2)c1C (configuration not stated),1,-5,2,81*,0.2,13
Cc1cc(C)cc(OCC(=O)NC2=NCCS2)c1,2.3*,5,-130,28,0.7,-8
Cc1cc(C)n(S(=O)(=O)c2cc(C(=O)O)c(Cl)cc2Cl)n1,0.8,10,22,11,0.9,-25
CC(=O)Nc1nc(CC(=O)c2ccccc2)cs1,1.1,-3,-11,65*,0.3,-31
Cc1ccc(NC(=O)c2ccccc2)s1,0.6,-3,38,58*,0.4,2
COC(=O)Nc1ccc(S(=O)(=O)NCCO)cc1,0.9,-4,6,-5,1.1,1
CN(CC(=O)N1CCN(c2ccccc2F)CC1)S(=O)(=O)c1cnc[nH]1,0,-3,100*,99*,0,-2
O=C(CSc1nnc(-c2ccncc2)n1CC1CCCO1)Nc1cccc(O)c1 (configuration not stated),0.3,5,67*,36,0.6,-6
Cc1cc(C)c(C#N)c(SCS(=O)Cc2ccc(Cl)cc2)n1 (configuration not stated),0.4,0,59*,95*,0.1,-4
N#Cc1ccc(Oc2ccc(C(N)=O)cc2)cc1C#N,0.8,-1,21,10,0.9,7
O=C(Oc1ccc2c(=O)c(Oc3ccc4ccccc4c3)coc2c1)c1ccco1,1.5,0,-54,24,0.8,30
CCOC(=O)C(NCc1ccccc1OC)(NC(=O)c1ccccc1)C(F)(F)F (configuration not stated),0.4,-5,63*,48,0.5,0
CC(C)Cn1c(=O)c2c(nc3n2CCCN3CCc2ccccc2)n(C)c1=O,0.1,1,93*,85*,0.1,17
